# The campaign covered roughly 340,000 compounds. About 6,400 (1.9%) were called active. Inconclusive results (about 4%) are left out. The sample holds actives, similar compounds and a random draw of the others, so the mix is not that of the screen. Calls follow the shape of the dose curve; as a rule, active = well fitted falling curve with a large enough effect; inconclusive = small, poorly fitted or top-dose-only effect; inactive = no such curve, though single readings can be large or run the other way.
# Target: ATP-dependent Clp protease proteolytic subunit (Bacillus subtilis (strain 168)) (UniProt P80244)
# Assay: qHTS Assay for Activators of ClpP; also: the source files actives as falling curves though it sought activators and does not explain the sign; nearly all actives have a fitted effect of over 65% in size
# Details: purified B. subtilis ClpP, FRET peptide cleavage, 20 min; series mostly up to 57.5 µM; activity change, negative = active: at the top concentration
# How it was run: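 Purified B. subtilis ClpP, 10 microg/mL final in Tris/HCl pH8 with KCl, BSA, glycerol and Tween-20, cleaved an Abz/nitrotyrosine-quenched decapeptide. Fluorescence (ex 320, em 430) was read at 0 and 20 min at room temperature. Delta was normalized to 5.8 microM ADEP and DMSO/no-enzyme controls.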
# Potency is read from the fitted curve at half-maximal effect.
SMILES,"activity change, negative = active",Potency
CCOC(=O)[C@]12CCCC=C1N(Cc1ccc3c(c1)OCO3)C(=O)[C@H](CC(=O)N1CCN(C(=O)c3ccco3)CC1)C2,-3.46% (inactive),
COc1ccc(Cn2c(C)c(C)c(C#N)c2NC(=O)Nc2ccc(F)cc2)cc1,1.75% (inactive),
CCOC(=O)CSc1nnc(CNC(=O)c2ccco2)n1-c1ccc(F)cc1,-4.96% (inactive),
O=C(COC(=O)CCCN1C(=O)c2cccc3cccc(c23)C1=O)NC1CCS(=O)(=O)C1 (stereo unspecified),,31.6 µM (active)
CN1CCN(c2ccc3c(c2)OC[C@H](Cc2ccccc2)NS3(=O)=O)CC1,-0.119% (inactive),
Cc1ccc(Cc2c(-c3ccc(C)cc3)nc3c4ccccc4ccn23)cc1,-5.5% (inactive),
CC1(C(=O)NS(=O)(=O)c2ccccc2Cl)CCN1C(=O)c1cccc(F)c1 (stereo unspecified),-2.25% (inactive),
COc1ccc2nc(SCc3ccccc3)nc(C)c2c1,0.798% (inactive),
CC(C)C1Cc2[nH][nH]c(=O)c2C(c2ccc(Cl)cc2)O1 (stereo unspecified),-0.878% (inactive),
CCCc1nc2c3ccccc3ccn2c1Cc1ccccc1C(F)(F)F,4.9% (inactive),
Cc1noc(C)c1S(=O)(=O)N(C)C[C@H]1OCCCC[C@@H](C)Oc2ccc(NC(=O)CCCN(C)C)cc2C(=O)N([C@H](C)CO)C[C@@H]1C,0.472% (inactive),
O=C1Nc2ccccc2NC(c2ccc3c(c2)OCO3)=C1N(Cc1ccc(F)cc1)C(=O)c1ccco1,1.77% (inactive),
COCC(C)NC(=O)c1ccc(Cl)c(Cl)c1 (stereo unspecified),,14.1 µM (active)
Cc1cccc(-c2cnc(C(O)c3cc(C)cc(C)c3)[nH]2)c1 (stereo unspecified),-1.64% (inactive),
Cc1cc([N+](=O)[O-])ccc1NC(=O)C1CCCO1 (stereo unspecified),-13.9% (inactive),
COc1cccc(C(NC(C)=O)c2nc(-c3cnc4ccccc4c3)cs2)c1 (stereo unspecified),-20.2% (inactive),
Cc1nc(-c2ccccc2)sc1-c1nc(-c2ccccc2)ncc1S(=O)(=O)c1ccccc1,,31.6 µM (active)
COc1ccc(C(C)(O)c2nc(-c3cc(F)cc(F)c3)cs2)cc1 (stereo unspecified),0.362% (inactive),
Cc1ccc(-c2cnc(C(O)c3cccc(C)c3C)[nH]2)cc1 (stereo unspecified),-0.238% (inactive),
CC(C)c1ccc(OCC(O)Cn2cnc3ccccc32)cc1 (stereo unspecified),,28.2 µM (active)
CC(=O)c1ccc(-c2cnc3c(NC=O)cc(-c4cccc(NS(C)(=O)=O)c4)cn23)cc1,-17.7% (inactive),
CC=CCn1c(SCCCc2ccccc2)nc2c1c(=O)[nH]c(=O)n2C,-0.218% (inactive),
O=C(NCc1ccc(Cl)cc1)c1cc(=O)nc2sc(-c3ccccc3)nn12,-10.5% (inactive),
CCOc1ccccc1NC(=O)Cn1nnc(C(=O)NCc2cccs2)c1N,,inactive
Cc1ccc2c(c1)c1ncn(CCC3=CCCCC3)c(=O)c1n2C,-29.4% (inactive),
COc1ccc(-c2ccc(CN3C(CC(C)C)C(=O)N(Cc4cn(CC5CCCCC5)nn4)CCS3(=O)=O)cc2)cn1 (stereo unspecified),-8.24% (inactive),

SMILES,"activity change, negative = active",Potency
COc1ccc(NC(=O)CCCOc2ccc(C(C)=O)cc2)cc1S(=O)(=O)N1CCCCC1,1.57% (inactive),
Cc1ccc([C@H]2C[C@H](O)[C@@H](n3cc(COC(=O)c4ccccc4)nn3)CN2CC2CCCCC2)cc1,-2.3% (inactive),
CN(C)C(=O)c1cccc(-c2cnc3c(NC=O)cc(-c4ccc(C(=O)N5CCOCC5)cc4)cn23)c1,-29.9% (inactive),
CCCCc1nc2ccc(F)cc2cc1C,-3.04% (inactive),
CN1C[C@@H](CO)O[C@@H](n2cnc3c(N4CCN(CCO)CC4)ncnc32)C1,-1.83% (inactive),
CCOc1ccc(CCNC(=O)c2ccc3c(c2)sc2nc(-c4ccc(F)cc4)cn23)cc1OCC,,25.1 µM (active)
Cn1c(=NC(=O)c2ccc3c(c2)OCCO3)sc2cc(S(C)(=O)=O)ccc21,,12.6 µM (active)
Cc1cc(=O)c2ccc(NC(=O)c3ccccc3)cc2[nH]1,-3.5% (inactive),
O=C(NCCCN1CCOCC1)c1cn(-c2ccccc2)nc1-c1ccc(F)cc1,-21.8% (inactive),
CN(N)c1nc(N2CCCC2)nc(N2CCCC2)n1,,31.6 µM (active)
CN(C)S(=O)(=O)c1cccc(NC(=O)COC(=O)C2(c3ccccc3F)CCCC2)c1,0.268% (inactive),
O=C(NCc1ccc(F)cc1)c1cc(C2CCCCN2C(=O)c2cccs2)on1 (stereo unspecified),1.26% (inactive),
COCCNC(=O)CSc1nc(-c2ccccc2)[nH]c1-c1ccc(C)cc1,,31.6 µM (active)
Cc1nn(-c2ccccc2)c(Cl)c1/C=C/C(=O)c1ccc(O)cc1,-2.48% (inactive),
Cc1nn(CC(=O)O)c(=O)c2cc3cc(F)ccc3n12,,28.2 µM (active)
Cc1cc(=O)[nH]c(SCc2cc(Cl)ccc2OC(F)F)n1,-0.513% (inactive),
FC(F)(F)c1ccccc1Cc1c(-c2ccccc2)nc2c3ccccc3ccn12,,22.4 µM (active)
Cc1cc(NC(=O)Cn2nc(C(F)(F)F)c3c2CCCC3)no1,,28.2 µM (active)
CCOC(=O)C1=C(C)c2ccccc2OC1(C)C(=O)OCC (stereo unspecified),1.75% (inactive),
C=C1C(=O)OC2C1CCC(C)=CCCC1(C)OC21 (stereo unspecified),-0.985% (inactive),
CCOC(=O)c1ccn(S(=O)(=O)c2ccc(C)cc2)c1-c1ccccc1,-0.322% (inactive),
CCCCC(CCCC)c1ccc(C=Nc2ccc(/C=C/c3ccnc4ccccc34)cc2)cc1,-3.34% (inactive),
CCOc1ccc2[nH]c(=O)c(C(c3nnnn3CCOC)N3CCOCC3)cc2c1 (stereo unspecified),,15.8 µM (active)
CN(C)CCNC(=O)c1cccc(-c2cnc3c(NC=O)cc(-c4cccc(C(F)(F)F)c4)cn23)c1,-17.7% (inactive),
COc1ccc(OC)c(NC(=O)C2(C)CCN2C(=O)Cc2ccccc2)c1 (stereo unspecified),1.9% (inactive),
Cc1cc(Nc2ccc(C)c(C)c2)n2ncnc2n1,0.336% (inactive),

SMILES,"activity change, negative = active",Potency
CC(C)C(=O)N1CCC2(CC1)Oc1ccc(F)cc1C(=O)C21CC(c2ccccc2)=NO1 (stereo unspecified),-6.58% (inactive),
Oc1ccc(Br)cc1C1C=C(c2ccc3c(c2)OCO3)NC(c2ccc(Cl)cc2)N1 (stereo unspecified),0.41% (inactive),
O=C(Nc1ccc(F)cc1)C(CCc1ccccc1)N1CCN(CC(=O)N2CCCC2)CC1 (stereo unspecified),1.39% (inactive),
COC(=O)C1(C(=O)OC)C[C@H](c2ccccc2)N(Cc2ccccc2OC)[C@@H]1c1ccccc1,-5.6% (inactive),
CCc1nnc(NC(=O)CCN(c2ccc(C)cc2)S(=O)(=O)c2ccccc2)s1,-1.33% (inactive),
O=C(OCC(=O)N1CCN(C(=O)c2ccco2)CC1)c1ccc(Cl)c(Cl)c1,-1.7% (inactive),
Cc1cccc(NC(=O)CSc2nc(-c3ccco3)cc(C(F)(F)F)n2)c1C,-2.67% (inactive),
CCC(C)CN1C(=O)CN(S(C)(=O)=O)CC1(C)C(=O)Nc1ccc2c(c1)OCCO2 (stereo unspecified),-2.44% (inactive),
CC(C)C(=O)Nc1ccc2oc(=O)ccc2c1,,35.5 µM (active)
Oc1ccc(-c2[nH]ncc2-c2nc3ccccc3s2)c(O)c1,-25.2% (inactive),
O=C(CSc1ccccc1)Nc1cccc(S(=O)(=O)N2CCOCC2)c1,1% (inactive),
CCOC(=O)c1[nH]c2ccc(OC)cc2c1NC(=O)CCN1CCN(Cc2ccccc2)CC1,,31.6 µM (active)
Cc1ccccc1OCC(=O)N(Cc1cccc(F)c1)C1CCS(=O)(=O)C1 (stereo unspecified),-1.22% (inactive),
CN(C)c1ccc(/C=C/c2sc3ccccc3[n+]2C)cc1,0.862% (inactive),
O=C(Cc1c(O)c2ccccc2[nH]c1=O)NCc1ccccc1,,20 µM (active)
CCC(C)CN1C(=O)CSCC1(C)C(=O)NCc1ccccc1 (stereo unspecified),-4.83% (inactive),
CCN1C(=O)[C@H]2[C@@H](c3ccc(-c4ccc(F)cc4)cc3)N[C@@](Cc3ccccc3)(C(=O)OC)[C@H]2C1=O,-23.2% (inactive),
O=C(Nc1ccn(Cc2ccccc2F)n1)c1ccc(COc2ccc(Cl)cc2Cl)o1,-17.4% (inactive),
Cc1ccc(Cn2ccc(NC(=O)C3C4CCC(C4)C3C(=O)O)n2)cc1 (stereo unspecified),-28.6% (inactive),
COc1ccc(CCNC(=O)CSc2nnc3ccc(-c4ccncc4)nn23)cc1,-2.01% (inactive),
CSc1ncnc2c1ncn2CCCNCC1CCCCC1,-2.79% (inactive),
CCc1nc2c(OCc3ccc(Cl)cc3Cl)cccn2c1N(C)C(=O)C(C)C,1.42% (inactive),
COc1cccc(CNC(=O)c2ccc3c(c2)sc2nc(-c4cccc(OC)c4)cn23)c1,4.44% (inactive),
C#CC(C)(C)NC(=O)c1cnc(-c2ccccc2)nc1-c1ccccc1,-0.381% (inactive),
Cc1cc(C)c(C2C3=C(Nc4c2c(C)nn4-c2ccccn2)c2ccccc2C3=O)c(C)c1 (stereo unspecified),-1.74% (inactive),
CC1(C)Cc2c(sc(NC(=O)C(=O)N3CCOCC3)c2C#N)CO1,-0.519% (inactive),

SMILES,"activity change, negative = active",Potency
COc1ccc(-c2ccnc(SCC(=O)N3CCOCC3)n2)cc1,,15.8 µM (active)
COc1ccc(CCNC(=O)COC(=O)c2cnc(Cl)c(Cl)c2)cc1,-4.01% (inactive),
Nc1nnc(SCC(=O)Nc2ccc3nc(SCC(=O)Nc4ccccc4)sc3c2)s1,0.518% (inactive),
O=C(Cc1cccc2ccccc12)Nc1ccc2oc(-c3ccccc3)nc2c1,,20 µM (active)
O=C(Nc1cccc(NC(=O)N2CCN(c3ccccc3)CC2)c1)N1CCN(c2ccccc2)CC1,-1.46% (inactive),
COCCNc1ncnc2c1nc1n2CCCC1,0.498% (inactive),
O=C(Nc1cc(C(F)(F)F)ccc1Cl)c1nc2ccccc2nc1N1CCCCC1,0.902% (inactive),
CCn1c2ccccc2c2cc(NC(=O)C/C(C)=N/NC(=O)c3ccccc3N)ccc21,,14.1 µM (active)
CN(CCO)C(=O)c1nc[nH]c1C(=O)N(C)Cc1ccccc1,2.81% (inactive),
Nc1nc2c(ncn2[C@@H]2O[C@H](CNCc3ccc(OCCCN4CCOCC4)cc3)[C@@H](O)[C@H]2O)c(=O)[nH]1,0.256% (inactive),
Cc1occc1C(=O)Nc1nnc(C2CCCCC2)s1,1.56% (inactive),
COc1ccc2c(c1)C(C)=CC(C)(C)N2C(=O)CNCc1ccc2c(c1)OCO2,2.1% (inactive),
CCOC(=O)[C@]12CCCC=C1N(CCC1=CCCCC1)C(=O)[C@H](CC(=O)N1CCSCC1)C2,0.986% (inactive),
O=C(C1CC(=O)N(c2ccc(Br)cc2)C1)N1CCCC1 (stereo unspecified),0.55% (inactive),
CCCCOc1ccc(C(=O)NO)cc1,1.01% (inactive),
COc1ccc(-c2cn[nH]c2-c2ccc(OC)cc2)cc1,-8.81% (inactive),
CN(C)C1=C2C=CC=CC2/C(=C2/C=Cc3ccccc32)C=C1 (stereo unspecified),2.14% (inactive),
O=C1NC(Cc2ccccc2)c2nc3ccc(Br)cc3c(=O)n2-c2cc3ccccc3cc21 (stereo unspecified),-10.4% (inactive),
CCOC(=O)COc1cc(OCC(=O)OCC)c2c(=O)cc(-c3ccccc3)oc2c1,,28.2 µM (active)
C=CCC[C@@H](CCCCC)OC(=O)/C=C/[C@@H](O)[C@H](O)C[C@H](O)CC=C,-1.79% (inactive),
CCOc1cc(C(C(=O)NCC2CCCO2)N(C(=O)Cn2nnc3ccccc32)c2cccc(OC)c2)ccc1O (stereo unspecified),-0.295% (inactive),
Cc1ccc(CN(Cc2cccnc2)C(=S)Nc2cccc(Cl)c2C)cc1,-1.41% (inactive),
COc1ccc(S(=O)(=O)N[C@@H]2C=C[C@@H](CC(=O)N3CCc4ccccc4C3)O[C@@H]2CO)cc1,0.958% (inactive),

# From PubChem BioAssay AID651965 (National Center for Advancing Translational Sciences (NCATS), 2013)
